For 40 molecules, outcome results are on record in PubChem BioAssay (Tox21).

Molecules are shown by their SMILES. Results filed as inconclusive are left out. Calls of active or inactive are those of the source. Calls come from the whole dose curve; as a rule, active = well fitted inhibition curve with a large enough effect in the repeat runs; inconclusive = weak or mixed curves, or effect the other way; inactive = no such curve, though single readings can be large or run the other way.

The nature of the test: qHTS assay to identify small molecule antagonists of the retinoic acid receptor (RAR) signaling pathway (AID 1159552; note: nearly all actives have a fitted effect of over 50% in size). The conditions noted are these: C3RL4 RARE luciferase reporter, retinol-stimulated, 6 h; series mostly up to 92.4 µM. The text has this: National Center for Advancing Translational Sciences [NCATS]
NIH Chemical Genomics Center [NCGC]
U.S. Environmental Protection Agency [EPA]
National Institutes of Environmental Health Sciences [NIEHS]
National Toxicology Program [NTP]
U.S. Food and Drug Administration [FDA]
All-trans Retinoic acid (atRA) is the potent natural metabolite of retinol and plays an important role in normal embryonic development and maintenance of cellular phenotype in adult animals. atRA is the activating ligand for the retinoic acid receptors (RARs) which form heterodimers with retinoid X receptors (RXRs) on the retinoic acid response element (RARE). Through activation of the RAR/RXRs nuclear receptors, atRA regulates the transcription of a large number of protein-coding genes and regulatory RNAs. Intracellular levels of atRA are controlled by the retinol signaling pathway (RSP) that regulates the biosynthesis and catabolism of atRA to maintain physiological levels. Chemicals that interfere with the RSP can cause abnormal intracellular levels of atRA and therefore are potential developmental toxicants. To assess compounds for the potential adverse effect on embryonic development through interfering with retinol signaling, a cell-based RARE luciferase reporter gene assay was used. C3RL4 cell line (OARSA/CFSAN/FDA, Laurel, MD) was used to screen Tox21 10K compound library for identifying inhibitors of the RSP.
Tox21 Assay Protocol Summary:
C3RL4 cells were seeded at 1,000/well in 4 uL of assay medium into white solid 1,536-well tissue culture plates (Greiner Bio-One North America Inc. Monroe, NC) using a Multidrop Combi (Thermo Scientific, Waltham, MA) dispenser. After incubation at 37 C and 5% CO2 for an overnight, 23 nL of compounds dissolved in DMSO, positive control or DMSO only were transferred by a Pintool station (Kalypsys, San Diego, CA). One ul of 1 uM (final concentration) of Retinol was added right after the compound addition by using a Flying Reagent Dispenser (FRD) (Aurora Discovery, San Diego, CA). After 6 hr incubation at 37 C and 5% CO2, 5 uL of Amplite Luciferase reagent (AAT Bioquest Inc. Sunnyvale, CA) was added to each assay plate using an FRD. Luminescence was quantified on a ViewLux plate reader (PerkinElmer, Waltham, MA) after 30 min incubation at room temperature.
As for `CC(O)CC(C)(C)O` (stereo not given), the call was inactive.
Consider `OCc1ccccc1`, for which the result was inactive.
Then `CCCCCCCO`, with “inactive”; and `O=C(O)c1ccc(S(=O)(=O)N(Cl)Cl)cc1`, with “inactive”; and `CC1(C)NC(=O)NC1=O`, with “inactive”.
As for `CC(C)(C)c1cc(Cc2cc(C(C)(C)C)c(O)c(C(C)(C)C)c2)cc(C(C)(C)C)c1O`, the call was inactive.
Take `NC(=S)NNC(N)=S`: the molecule was classed as inactive.
In the case of `CCCCCCCCCCN` it was “inactive”; in that of `Nc1nc(N)nc(-c2ccccc2)n1`, “inactive”; in that of `CCCCCCC=O`, “inactive”.
Turning to `COC(=O)CCCC(=O)OC`, the result was inactive.
For the molecule `C=Cc1ccc(C)cc1`, the molecule was called inactive.
On to `O=C(O)Cn1c(=O)n(Cc2ccc(Br)cc2F)c(=O)c2ccc(Cl)cc21`, for which the result was inactive.
In the case of `CCCCOC(=O)c1ccc(N)cc1`, the molecule was called inactive.
As for `Cc1ccc(C(C)C)c(O)c1`, the outcome was inactive.
For the molecule `NCCN1CCNCC1`, the molecule was called inactive.
Then `COc1ccc([N+](=O)[O-])cc1N`, with “inactive”; and `CCNc1ccccc1`, with “inactive”; and `O=S(=O)(O)c1ccc(N=Nc2c(O)ccc3cc(S(=O)(=O)O)ccc23)cc1`, with “inactive”.
As for `CC(=O)CC(C)(C)O`, the call was inactive.
In the case of `CNC(=S)N(C)C`, the molecule was classed as inactive.
Take `Cc1ccc(S(=O)(=O)N=C=O)cc1`: the molecule was classed as inactive.
As to `CCOCC(=O)O`, the outcome was inactive.
Consider `O=C(O)c1ccccc1C(=O)O`, for which the call was inactive.
Then `CC(C)CCCCCCCOC(=O)CCCCC(=O)OCCCCCCCC(C)C`, with “inactive”; and `CC1(C)OC[C@@H]2O[C@@]3(C(=O)O)OC(C)(C)O[C@H]3[C@@H]2O1`, with “inactive”.
With `COc1ccc(C)cc1N`, the molecule was classed as inactive.
`COCCOC(=O)c1ccccc1C(=O)OCCOC`: the call was inactive.
With `CC(C)OC(=O)COc1ccc(Cl)cc1Cl`, the result was inactive.
Then `O=C(O)CCCCCCCCC(=O)O`, with “inactive”; and `Cc1ccc([N+](=O)[O-])cc1S(=O)(=O)O`, with “inactive”.
Regarding `c1ccc2c(c1)Cc1ccccc1-2`, the call was inactive.
As to `CCCCCCO`, the molecule was classed as inactive.
For `O=C(OCC1CCC2OC2C1)C1CCC2OC2C1` (stereo not given), the result was inactive.
In the case of `C=CC(=O)OCCC(=O)O`, the call was inactive.
Take `O=C1c2ccccc2CCc2ccccc21`: the molecule was classed as inactive.
In the case of `CCOC(=O)n1ccn(C)c1=S` it was “inactive”; in that of `CC(C)c1cccc(C(C)C)c1`, “inactive”; in that of `CC(CCO)CC(C)(C)C` (stereo not given), “inactive”.
In the case of `CCOCCOCCOCCO` it was “inactive”.
